Screen size: about 310,000 compounds; about 14,000 (4.5%) showed an effect of 50% or more. The effect is printed as a negative number. The sample as a whole holds a higher share of strong results than the screen did.
target: human ether-à-go-go-related gene (hERG) potassium channel (human, UniProt Q12809); test: primary screen, population patch clamp on CHO cells stably expressing hERG; higher = less effect of the substance
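Note: peak tail current of the secondary pulse compared with the same well before compound.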

human ether-à-go-go-related gene (hERG) potassium channel, sequence (Q12809 whole entry, looked up): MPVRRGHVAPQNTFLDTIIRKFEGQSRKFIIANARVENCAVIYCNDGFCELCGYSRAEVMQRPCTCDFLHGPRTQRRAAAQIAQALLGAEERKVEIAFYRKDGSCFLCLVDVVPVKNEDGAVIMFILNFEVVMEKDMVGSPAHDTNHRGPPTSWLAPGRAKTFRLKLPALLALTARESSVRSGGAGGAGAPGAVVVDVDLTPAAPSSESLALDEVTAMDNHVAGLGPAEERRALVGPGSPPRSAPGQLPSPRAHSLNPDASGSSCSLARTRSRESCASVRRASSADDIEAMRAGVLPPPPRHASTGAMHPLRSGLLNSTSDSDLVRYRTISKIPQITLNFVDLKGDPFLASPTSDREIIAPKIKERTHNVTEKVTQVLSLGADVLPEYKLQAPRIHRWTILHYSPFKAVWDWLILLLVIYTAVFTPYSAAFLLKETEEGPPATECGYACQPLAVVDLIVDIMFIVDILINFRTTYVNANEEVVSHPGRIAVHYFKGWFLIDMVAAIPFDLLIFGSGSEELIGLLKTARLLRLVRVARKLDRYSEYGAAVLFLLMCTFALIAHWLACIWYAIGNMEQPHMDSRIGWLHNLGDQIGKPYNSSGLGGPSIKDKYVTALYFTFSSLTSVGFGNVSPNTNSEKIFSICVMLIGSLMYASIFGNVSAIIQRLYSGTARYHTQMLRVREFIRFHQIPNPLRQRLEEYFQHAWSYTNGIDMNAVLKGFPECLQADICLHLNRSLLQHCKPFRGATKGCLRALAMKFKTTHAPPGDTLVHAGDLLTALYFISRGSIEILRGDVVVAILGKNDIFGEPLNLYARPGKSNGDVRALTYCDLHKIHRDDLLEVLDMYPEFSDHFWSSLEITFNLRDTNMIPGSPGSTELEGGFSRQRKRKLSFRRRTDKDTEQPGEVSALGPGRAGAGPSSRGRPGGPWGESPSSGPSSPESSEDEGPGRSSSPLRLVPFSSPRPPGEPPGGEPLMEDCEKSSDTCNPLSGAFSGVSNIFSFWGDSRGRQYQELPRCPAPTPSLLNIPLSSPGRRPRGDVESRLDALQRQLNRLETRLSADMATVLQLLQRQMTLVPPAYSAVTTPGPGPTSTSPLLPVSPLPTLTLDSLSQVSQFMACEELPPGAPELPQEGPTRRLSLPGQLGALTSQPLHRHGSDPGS

Compound | hERG current change (%, negative = inhibition) at 10uM [%]
Fc1ccccc1N1CCN(C2CCCN(Cc3cccc(C(F)(F)F)c3)C2)CC1 (stereo not drawn) | -52.1
CCCn1c(N)c(C(=O)CN(C)CC(=O)Nc2ccccc2C(F)(F)F)c(=O)[nH]c1=O | -0.764
CCCn1cnc2cc(NCc3ccc(Br)cc3)ccc21 | -73.9
COc1ccc(OC)c(NC(=O)CCCN2C(=O)C3C4C=CC(C4)C3C2=O)c1 (stereo not drawn) | -3.43
Cc1ccc(NC(=O)CSCC(=O)OC(C)C(=O)Nc2ccc(S(N)(=O)=O)cc2)c(C)c1 (stereo not drawn) | 5.08
COc1ccccc1C(=O)N/C(=C/c1ccc(Br)cc1)C(=O)N1CCCC1 | -48.9
CN(C)CCCN(C(=O)c1ccc2c(c1)OCCO2)c1nc2cc3c(cc2s1)OCO3.Cl | -56
CC[n+]1c(C)n(-c2ccccc2)c2ccc(NC(C)=O)cc21.[I-] | 11
CCN(c1ccccc1)S(=O)(=O)c1ccc(Oc2ccc([N+](=O)[O-])cc2)nc1 | -21
COc1cc(-c2noc(C)c2/C=C/c2cccc([N+](=O)[O-])c2)cc(OC)c1OC | -2.59
Cc1nc2sccn2c(=O)c1S(=O)(=O)NCCc1ccccc1 | -21.5
OC1CCN(Cc2ccc3ccccc3c2)CC1 | 13.4
CS(=O)(=O)Nc1cccc(C(=O)OCCCOc2ccc(F)cc2)c1 | -54.5
COc1cccc2c1Oc1ncccc1N(C(=O)CCC(=O)NCc1ccc(F)cc1)C2 | -32.6
COc1cc(/C=C2/C(=O)N(c3ccc([N+](=O)[O-])cc3)N=C2N2CCOCC2)ccc1O | -42.2
COc1ccc(NC(=S)N2CCN(C/C=C/c3ccccc3)CC2)c(OC)c1 | -64.2
Cc1cc2c(sc3c(C)ccc(C)c32)c(C)n1.Cl | 3.48
Cc1cccc(-n2nc([N+](=O)[O-])c(=NC3CCN(Cc4ccccc4)CC3)n2O)c1 | -66.8
COc1ccccc1NC(=O)CSc1nnc(Cc2cccs2)n1C | 5.99
O=C(O)c1cccc(NC(=O)C23CC4CC(C2)CC(n2cnc(Cl)n2)(C4)C3)c1 | 6.02
O=C(NC1CCCN(c2ccc(C(F)(F)F)cn2)C1)c1ccnc(Cl)c1 (stereo not drawn) | -55.5

Compound | hERG current change (%, negative = inhibition) at 10uM [%]
CCOC(=O)CCSc1nc2c(c(C(F)(F)F)c1C#N)CCC2 | 3.58
Cc1ccccc1S(=O)(=O)Cc1ccc(C(=O)NCCCN2CCC(C)CC2)o1 | -36.2
CC1(C)CC(=O)C2=C(C1)Oc1ncn(CCCn3ccnc3)c(=N)c1C2c1ccccc1 (stereo not drawn) | -53.3
Cc1ccc(SCCN2CCN(Cc3ccccc3)CC2)cc1.O=C(O)C(=O)O | -37
Cc1ccc(NC(NC(=O)c2ccccc2[N+](=O)[O-])C(Cl)(Cl)Cl)cc1 (stereo not drawn) | -5.27
Cc1cccc2c1-c1sc(C(=O)N3CCc4ccccc4C3)cc1CO2 | -2.75
Cc1oc(-c2ccc(C(F)(F)F)cc2)nc1CN(Cc1ccccn1)C[C@@H]1CCC(=O)N1 | -38.2
CCOC(=O)c1ccc(NC(=O)C2CC(=O)N(c3ccc4c(c3)OCCO4)C2)cc1 (stereo not drawn) | 10.7
O=C(CSc1nc(-c2ccccc2F)nc2nc[nH]c12)Nc1c(Cl)cc(Cl)cc1Cl | -6.09
CN(CC(=O)Nc1ccccc1Cl)C(=O)C1CCN(C(=O)c2ccc(F)cc2)CC1 | -20.9
CN(C)CCCNc1ccc(-c2cc(Nc3cccc(Cl)c3)ncn2)cn1 | -58.4
Cn1c(=O)c([N+](=O)[O-])c(NCC(O)c2ccccc2)c2ccccc21 (stereo not drawn) | -2.03
Cc1ccc(Cn2ccc(NC(=O)c3cc(CC(C)C)on3)n2)cc1 | -8.08
CCOC(=O)C1CCN(Cc2cn(C)nc2-c2ccc(Oc3ccccc3)cc2)CC1 | -44.9
C[C@@H]1CN=C2N(CCNC(=O)CCC3CCCCC3)[C@H](Cc3ccc(O)cc3)CN21 | -0.311
CC(C)C[C@@H]1NC(=O)[C@H](CO)NC(=O)c2cc([N+](=O)[O-])cc(I)c2OCC[C@@H](C(N)=O)NC1=O | 2.3
CCOC(=O)C(Sc1ncn[nH]1)c1ccccc1 (stereo not drawn) | -3.76
Cc1cc(N)n(-c2nc(-c3cccnc3)nc3ccccc23)n1 | -27.4
CCCCCSc1cc(O)c(C(CNC)C(C)C)cc1OC.O=C(O)/C=C\C(=O)O (stereo not drawn) | -12.9
COc1ccc(C(=O)CN2CCN(S(=O)(=O)c3cccc([N+](=O)[O-])c3)CC2)cc1 | -112
CNC(=O)COC(=O)c1ccccc1Oc1ccccc1 | -5.63

Compound | hERG current change (%, negative = inhibition) at 10uM [%]
Cc1cc(OCC(O)CN)ccc1Cl (stereo not drawn) | 8.74
O=C(Nc1ccc(S(=O)(=O)N2CCCCCC2)cc1)c1ccco1 | -72.5
O=C(CC(CC(=O)c1ccccc1)c1ccccc1)c1ccccc1 | 0.181
COc1ccccc1NC(=O)N1CCC(C(=O)c2ccc(Cl)cc2)CC1 | -72.7
O=C(CNc1cccc(C(F)(F)F)c1)Nc1cccc(S(=O)(=O)N2CCCC2)c1 | -6.44
CCN1CCN(C2=NC(=O)/C(=C/c3ccc(C)o3)S2)CC1 | -20.9
O=C(CN1CCN(c2ccc(F)cc2)CC1)N(C1CCCC1)C1CCS(=O)(=O)C1 (stereo not drawn) | -40.4
COc1cc(C(=O)N2CCC(n3c(C)nc4cc(F)ccc43)CC2)cc(OC)c1OC | -8.07
CC(=O)c1cccc(NC(=O)C2CCCN(S(C)(=O)=O)C2)c1 (stereo not drawn) | 8.02
O=C(O)CCN(CC(=O)c1ccc(Cl)cc1)S(=O)(=O)c1ccc([N+](=O)[O-])cc1 | -13.7
O=C(Nc1ccc(OCC(=O)N2CCOCC2)cc1)Nc1cccc(Cl)c1 | -7.18
CCN1CCN(CCc2nc3cc([N+](=O)[O-])ccc3n2C)CC1 | -16.9
COc1ccc2oc(C)c(C(=O)c3ccccc3)c2c1 | -7.34
CCCCNCC(O)(c1ccc(Cl)cc1)c1ccc(Cl)cc1 | -68
C/C(=N\NC(=O)C1CC1)c1ccccc1O | 0.248
O=C(Nc1ccc2c(c1)OC1(CCCC1)O2)C1CC1 | 3.79
COC(=O)CCC(=O)N1CCCC(N2CCN(c3cccc(C(F)(F)F)c3)CC2)C1 (stereo not drawn) | -35.8
COc1ccc2c(C)cc(N3CCCCCC3)nc2c1.O=C(O)C(=O)O | -82
COc1ccc([C@H]2CC(=O)C=C(c3cccc(C(C)C)c3)C2)cc1 | -2.79
Cc1ccc(S(=O)(=O)N2CCN(c3ncccn3)CC2)cc1C | 13.9
CCOc1ccc(C)cc1S(=O)(=O)n1ccc(C)n1 | 4.82

Compound | hERG current change (%, negative = inhibition) at 10uM [%]
CCC1CSC(Nc2ccc(C(=O)/C=C/c3ccc(OC)c(OC)c3)cc2)=N1 (stereo not drawn) | -52.4
O=C(Nc1ccc(N2CCCCC2)c(Cl)c1)c1ccc2c(c1)OCCO2 | -1.06
O=C(c1cc([N+](=O)[O-])ccc1Cl)N1CCN(c2ccccc2)CC1 | -6.43
O=Cc1cc([N+](=O)[O-])ccc1N1CCN(Cc2ccc3c(c2)OCO3)CC1 | -67.5
COCCn1c(SCC(=O)Nc2nnc(C)s2)nnc1-c1ccncc1 | -0.996
COc1cc(/C=N/Nc2ncc(C(F)(F)F)cc2Cl)cc(OC)c1O | -64.8
CCN1CCN(C(=S)Nc2ccc3nc(N4CCN(C)CC4)cc(C)c3c2)CC1 | -2.94
Cc1nn(CC(=O)Nc2ccc(Cl)c(S(=O)(=O)N(C)C)c2)c(C)c1[N+](=O)[O-] | -61.3
COc1ccc2cc(C(=O)C3CCCN(C(=O)/C=C/c4ccccn4)C3)ccc2c1 (stereo not drawn) | -18.3
Cc1onc(-c2c(F)cccc2Cl)c1C(=O)OCC(=O)NCc1ccco1 | 5.77
O=C(COC(=O)C12CC3CC(CC(O)(C3)C1)C2)NCCc1ccc(Cl)cc1 | -10.8
O=C1CC(c2ccco2)CC(O)=C1C=NCCO (stereo not drawn) | 7.61
Cc1cccc(C(=O)N2CCN(CCNC(=O)C(=O)Nc3ccc(F)cc3)CC2)c1 | -38.8
C/C(=N\NC(=O)CC(C)C)c1c(C(F)(F)F)[nH]n(-c2nc3ccccc3s2)c1=O | 8.88
Cc1ccccc1NCc1ccc([N+](=O)[O-])s1 | -38.8
Cc1cc(C)cc(NC(=O)C(OC(=O)c2ccc(O)cc2)c2ccccc2)c1 (stereo not drawn) | -15.2
COc1ccccc1Nc1nnc(SCc2nnc(-c3cc(OC)c(OC)c(OC)c3)o2)s1 | -21.7
Cc1cccn2c(=O)c(/C=C(\C#N)S(=O)(=O)c3ccccc3)c(N3CCN(Cc4ccccc4)CC3)nc12 | -4.68

Source: PMC4336329 (PLoS ONE, 2015)
